Results from PubChem BioAssay AID1645855 (Buhrlage Lab, Dana-Farber Cancer Institute and Novartis …, 2021).
Hit rate of the full screen: of about 47,000 compounds, about 3,100 (6.6%) were called active. Cut-off read from the data, not from the text of the source: active = inhibition above about 30%; inactive = the rest. The entries come from a sample that favours actives as a whole.

target: Ubiquitin carboxyl-terminal hydrolase 17-like protein 5 (Homo sapiens) (UniProt A8MUK1); experiment: inhibitors of human USP17 deubiquitinase (AID 1645855); conditions: purified USP17, Ub-rhodamine cleavage fluorescence, 3 h; at 50 µM; stronger effect = higher value
Sequence (A8MUK1 whole entry, looked up): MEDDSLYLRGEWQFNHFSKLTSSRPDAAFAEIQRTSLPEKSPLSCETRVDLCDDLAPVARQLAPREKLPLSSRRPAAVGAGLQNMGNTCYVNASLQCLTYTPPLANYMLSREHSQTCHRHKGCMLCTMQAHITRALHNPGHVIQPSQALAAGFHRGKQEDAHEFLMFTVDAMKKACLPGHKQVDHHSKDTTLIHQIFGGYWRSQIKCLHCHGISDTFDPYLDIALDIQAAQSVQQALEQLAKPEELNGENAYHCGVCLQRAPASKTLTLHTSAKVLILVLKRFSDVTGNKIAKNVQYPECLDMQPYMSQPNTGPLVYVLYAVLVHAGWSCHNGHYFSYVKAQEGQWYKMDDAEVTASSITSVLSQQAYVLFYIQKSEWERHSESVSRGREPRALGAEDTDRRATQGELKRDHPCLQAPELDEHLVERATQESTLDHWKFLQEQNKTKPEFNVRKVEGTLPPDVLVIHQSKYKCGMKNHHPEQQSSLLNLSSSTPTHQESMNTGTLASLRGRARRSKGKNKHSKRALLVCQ

Row | Compound | inhibition
1 | c1ccc(Nc2cc(CC3CCN(Cc4cnc[nH]4)CC3)ncn2)nc1 | -12.1% (inactive)
2 | O=C(c1ccc(OC2CCN(C(=O)C3CCC3)CC2)nc1)N1CCOCC1 | -14.4% (inactive)
3 | CCOC(=O)c1c(NC(=O)CNc2cc(C)ccc2C)sc(Cc2ccc3c(c2)OCO3)c1C | 5.67% (inactive)
4 | COCCN(CCOC)S(=O)(=O)c1ccc(C(=O)Nc2sccc2C(N)=O)cc1 | 7.55% (inactive)
5 | CC(C)n1cnc(-c2cc(C(=O)NC3CC3)c3ccccn23)c1 | -51.2% (inactive)
6 | Cc1cc(=O)oc2c(C)c(OC(C)C(=O)NCc3ccncc3)ccc12 (stereo not drawn) | -11.3% (inactive)
7 | CC(=O)Nc1nsc(N2CCC(C(=O)NCc3cccc(C)c3)CC2)n1 | -1.72% (inactive)
8 | COc1ccc(NC(=O)c2cc(=O)[nH]c3ccccc23)cc1S(=O)(=O)N1CCOCC1 | -3.19% (inactive)
9 | Cc1ccc(N2CC(c3nnc(NC(=O)CCCc4ccccc4)s3)CC2=O)cc1 (stereo not drawn) | -6.98% (inactive)
10 | Cc1ccccc1NC(=O)CSc1nnc(C2CC2)n1Cc1ccccc1 | -1.39% (inactive)
11 | COc1ccc(C(=O)Nc2ccc(N)cn2)cc1 | 12% (inactive)
12 | COc1ccc(NC(=O)CSc2cn(CC(=O)N3CCCC3)c3ccccc23)cc1 | 7.65% (inactive)
13 | FC(F)(F)Oc1ccc2[nH]c3c(c2c1)CNCC3 | 7.52% (inactive)
14 | CN1CC2(COc3ccccc31)CN(S(=O)(=O)c1ccc3c(c1)OCO3)CCO2 (stereo not drawn) | -2.79% (inactive)
15 | Cc1cc(N2CCOCC2)nc2ccc(NC(=O)CCC(=O)N3CCN(c4ccccn4)CC3)cc12 | -15.4% (inactive)
16 | CSc1cccc(NC(=O)COc2ccc(C(=O)c3ccccc3)cc2)c1 | 12.9% (inactive)
17 | O=C(COc1cccc2ccc(N3CCC(Cc4ccccc4)CC3)nc12)NCc1ccc(F)cc1 | 35.1% (active)
18 | CC1=C(c2ccc(F)cc2)S(=O)(=O)N=C1Nc1ccccc1Cl | 22.6% (inactive)
19 | Cc1ccc(NC(=O)CCC(=O)N(c2ccccc2)c2ccccc2)cc1Cl | 6.95% (inactive)
20 | CCc1nc2ccc(C(=O)Nc3nc(-c4ccc5c(c4)CCN5C(=O)c4ccccc4C)c(C)s3)cc2nc1CC | -14.3% (inactive)

Row | Compound | inhibition
21 | COc1c(O)c2c(=O)cc(OC)c3c4c(OC)cc(=O)c5c(O)c(OC)c(CC(C)OC(=O)c6ccccc6)c(c(c1CC(C)OC(=O)Oc1ccc(O)cc1)c23)c54 (stereo not drawn) | 39.4% (active)
22 | CCCN1CCN(c2ccc(C(=O)O)cc2NS(=O)(=O)c2cc(F)ccc2F)CC1 | 10.4% (inactive)
23 | COc1ccc(CC(=O)Nc2ccc3c(c2)CN(C(=O)c2ccco2)CC3)cc1 | 46.1% (active)
24 | CCOc1ccccc1CNC(=O)CCn1c(-c2ccc(F)cc2)cc(C(C)=O)c1C | -2.37% (inactive)
25 | COc1cccc(NC(=O)C2Cc3ccccc3N2C(=O)c2ccccc2)c1 (stereo not drawn) | 57.8% (active)
26 | CCC(=O)c1ccc(OCC(=O)Nc2ccc3nc(C)sc3c2)cc1 | 5.34% (inactive)
27 | COC(=O)c1sc(-c2ccccc2)cc1NC(=O)c1ccc(C)cc1 | 8.72% (inactive)
28 | Cc1cc(C)c2nc3c(cc2c1)CN(Cc1ccco1)C(=O)O3 | 51.9% (active)
29 | Cc1ccc(-c2nnc(CCC(=O)O)o2)cc1 | -26.7% (inactive)
30 | O=S(=O)(Nc1ccc(Cc2ccncc2)cc1)c1ccc2c(c1)OCCO2 | 3.72% (inactive)
31 | COc1ccccc1-c1nc(-c2ccc(-n3cccn3)nc2)no1 | 2.48% (inactive)
32 | O=C(Nc1ccccc1-c1nc2ccccc2[nH]1)c1cc(S(=O)(=O)N2CCOCC2)c(Cl)cc1Cl | -21.9% (inactive)
33 | NC(=O)c1ccc(NC(=O)Cc2cc(-c3ccc(Cl)cc3)on2)cc1 | 58.4% (active)
34 | CC(NC(=O)c1ccc2c(c1)OCCO2)c1ccc2c(c1)OCCCO2 (stereo not drawn) | -21.9% (inactive)
35 | Cc1sc(NC(=O)CS(=O)(=O)c2ccc(F)cc2)c(C(N)=O)c1C | -84% (inactive)
36 | Cn1c(CCN2CCCC2)nc2cc(NS(=O)(=O)c3ccccc3)ccc21 | 60.7% (active)
37 | O=C(C1CCc2nc(N3CCOCC3)ncc2C1)N1CCCCCC1 (stereo not drawn) | -6.44% (inactive)
38 | CN1CC(c2ncn[nH]2)c2cc(C(=O)NCc3ccccc3)ccc21 (stereo not drawn) | -5% (inactive)
39 | Cc1ccc(NC(=O)CCn2cnc3c2c(=O)n(C)c(=O)n3C)cc1 | -13% (inactive)
40 | CCCC(=O)N1CCC(c2cc(=O)[nH]c(-c3ccccn3)n2)C1 (stereo not drawn) | -51.9% (inactive)

Row | Compound | inhibition
41 | COc1ccc(NC(=O)C2=C(C)Nc3ncnn3C2c2cccc(OCc3ccc(F)cc3)c2)c(OC)c1 (stereo not drawn) | 51.9% (active)
42 | Cc1c(CC(=O)NCC(=O)O)c(=O)oc2c(C)c(O)ccc12 | -3.52% (inactive)
43 | COc1cc(C(=O)Nc2ccc(-c3nc4cnccc4o3)cc2)cc(OC)c1OC | -3.38% (inactive)
44 | CC(C)c1ccc(S(=O)(=O)N[C@H](C)C(=O)NCc2cscn2)cc1 | 6.37% (inactive)
45 | CC1(C)Cc2cccc(OCC(=O)NCC(F)(F)F)c2O1 | 4.4% (inactive)
46 | Cc1cc(C)nc(N(C(=O)C2CC2)c2ccc(OC(F)(F)F)cc2)n1 | 1.83% (inactive)
47 | COCCCn1c(=O)c2ccccc2n(Cc2nc(-c3ccccc3)no2)c1=O | -3.49% (inactive)
48 | Cc1cccc(N2CC(C)Cn3c2nc2c3c(=O)n(CC(=O)OCc3ccccc3)c(=O)n2C)c1 (stereo not drawn) | -3.33% (inactive)
49 | O=C(NCCc1ccc(F)cc1)N1CC[C@@H]2CN(Cc3ccncc3)S(=O)(=O)[C@@H]2CC1 | -15.9% (inactive)
50 | COc1cc(OC)cc(C(=O)Nc2cccc(CCc3nc4ccc(C)cc4[nH]3)c2)c1 | 30.4% (active)
51 | Cc1cccc(CNC(=O)C2CCCN(S(=O)(=O)Cc3ccc(F)cc3)C2)c1 (stereo not drawn) | 56.7% (active)
52 | COc1cccc(-c2nnc(-c3ccccc3NS(=O)(=O)c3ccc(C)cc3)o2)c1 | 15.5% (inactive)
53 | COc1ccc(-c2noc(-c3ccc(N(C)Cc4ccco4)nn3)n2)cc1 | 30.7% (active)
54 | COCCn1c(=O)[nH]c2cc(C(=O)NCCNc3ccc([N+](=O)[O-])cc3C#N)ccc2c1=O | 53.7% (active)
55 | COc1ccc(S(=O)(=O)N2CC(C(=O)NC3CCCCC3)C3(CCOCC3)C2)cc1 (stereo not drawn) | 0.196% (inactive)
56 | COc1ccc(-c2nc(C3CC(=O)N(c4ccccc4)C3)no2)cc1 (stereo not drawn) | 7.38% (inactive)
57 | COc1ccc(Cl)cc1NC(C)c1nc2sc(C)c(C)c2c(=O)[nH]1 (stereo not drawn) | -21.9% (inactive)
58 | O=C(Nc1cc(-c2ccccc2)nn1C1CCS(=O)(=O)C1)c1ccccc1F (stereo not drawn) | -23.8% (inactive)
